Reference: a collection of fitness landscapes (doi:10.1016/j.celrep.2020.107928)
In all, about 81,000 sequences were measured (“one-hybrid fitness for binding parS DNA”: median about -0.17, highest 2% from about 0.51 on). The sample holds the highest values, similar sequences and a random draw of the others, so the mix is not that of the screen.

B1: Caulobacter ParB omega fusion; a variant is named by its letters at X, in order, B8GW30 (parent)
chain: MESVVVGEPGMSEGRRGLGRGLSALLGEVDAAPAQAPGEQLGGSREAPIEILQRNPDQPRRTFREEDLEDLSNSIREKGVLQPILVRPSPDTAGEYQIVAGERAWRAAQRAGLKTVPIMVRELDDLAVLEIGIIENVQRADLNVLEEALSYKVLMEKFERTQENIAQTIGKSXSHVANXMRLLXLPDEVQSYLVSGELTAXHARAIAAAADPVALAKQIIEGGLSVRETEALARKAPNLSAGKSKGGRPPRVKDTDTQALESDLSSVLGLDVSIDHRGSTGTLTITYATLEQLDDLCNRLTRGI

Variants of: B1
Assay: one-hybrid fitness for binding parS DNA (scaled: cognate 1, non-cognate 0); higher = stronger binding
Conditions: with parS DNA site
How it was run: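 Selection: bacterial one-hybrid in E. coli USO, HIS3 reporter with the site 19 bp from the promoter, 48 hours at 37°C on M9-minus-histidine plus 0.1 mM IPTG and 5 mM 3-AT. Libraries were Caulobacter ParB with four randomised specificity codons, sequenced on Illumina before and after selection. Fitness is the rescaled log change in variant-to-wild-type read ratio, anchored to the cognate and non-cognate sites.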

Variant	one-hybrid fitness for binding parS DNA
HCKF	≤ 0.2
YAFG	≤ 0.2
KYYR	≤ 0.2
ILTL	≤ 0.2
RCSS	0.978
RISN	0.454
RHSP	≤ 0.2
RPSS	≤ 0.2
RHSS	0.912
RISD	≤ 0.2
RHSN	0.379
RCSD	≤ 0.2
RMSS	0.977
RMSH	≤ 0.2
RMSD	≤ 0.2
RISS	0.992
AKPM	≤ 0.2
LGTM	≤ 0.2
TQKH	≤ 0.2
LPSR	≤ 0.2
NDSK	≤ 0.2
CAPL	≤ 0.2
RWPN	≤ 0.2
SQSF	≤ 0.2
PHLE	≤ 0.2

Variant	one-hybrid fitness for binding parS DNA
GVSS	≤ 0.2
LVRT	≤ 0.2
RFSS	1.01
FMSS	≤ 0.2
RKSN	0.296
RFSH	≤ 0.2
RKSP	≤ 0.2
RASS	1
RKSS	0.811
RASH	0.225
RFSP	≤ 0.2
FMSQ	0.554
RASN	0.435
FMSD	≤ 0.2
IYTS	≤ 0.2
TWRH	≤ 0.2
GPLA	≤ 0.2
YVAM	≤ 0.2
RYVW	0.209
HRKW	≤ 0.2
RSSD	≤ 0.2
RSSS	0.99
RSSP	≤ 0.2
YNTS	≤ 0.2
RCGT	0.882

Variant	one-hybrid fitness for binding parS DNA
RSGT	0.91
REGT	0.201
RPGT	≤ 0.2
RDGT	≤ 0.2
RGGT	0.493
TFAS	≤ 0.2
AMCN	≤ 0.2
LFSE	≤ 0.2
CKQG	≤ 0.2
NSAT	≤ 0.2
RQKR	≤ 0.2
RQVR	≤ 0.2
RQKC	0.926
RQKK	≤ 0.2
RQVF	≤ 0.2
RQVC	0.828
RWDY	0.264
RWDC	0.635
RWNC	0.79
RWNR	≤ 0.2
RWNM	0.221
RWDM	≤ 0.2
GKCT	≤ 0.2
STTT	≤ 0.2
WKGT	≤ 0.2

Variant	one-hybrid fitness for binding parS DNA
SGKS	≤ 0.2
RITI	≤ 0.2
RAIH	≤ 0.2
RAPH	≤ 0.2
RAIG	0.871
RDPG	≤ 0.2
RPPG	≤ 0.2
RAPD	≤ 0.2
RAPG	0.569
RAIF	≤ 0.2
RCPG	0.81
NVNI	≤ 0.2
DVVY	≤ 0.2
LLTC	≤ 0.2
GHGR	≤ 0.2
HSMG	≤ 0.2
RQEF	0.206
ATMR	≤ 0.2
RSAD	≤ 0.2
RCAS	1.01
RSAS	0.998
RSAP	≤ 0.2
RPAS	≤ 0.2
RCAP	≤ 0.2
